Source: PubChem BioAssay
B2AR arrestin: qHTS assay of beta-arrestin-biased ligands of beta2-adrenergic receptor | Beta-2 adrenergic receptor (Homo sapiens), P07550 | beta-arrestin recruitment to beta2AR, cell-based reporter | Potency, µM (top dose mostly 46.1 µM), actives largely listed as activators | 330,000 tested, 0.02% active | AID 492947, 2010; also: nearly all actives have a fitted effect of over 65% in size
Target sequence (P07550 whole entry, looked up): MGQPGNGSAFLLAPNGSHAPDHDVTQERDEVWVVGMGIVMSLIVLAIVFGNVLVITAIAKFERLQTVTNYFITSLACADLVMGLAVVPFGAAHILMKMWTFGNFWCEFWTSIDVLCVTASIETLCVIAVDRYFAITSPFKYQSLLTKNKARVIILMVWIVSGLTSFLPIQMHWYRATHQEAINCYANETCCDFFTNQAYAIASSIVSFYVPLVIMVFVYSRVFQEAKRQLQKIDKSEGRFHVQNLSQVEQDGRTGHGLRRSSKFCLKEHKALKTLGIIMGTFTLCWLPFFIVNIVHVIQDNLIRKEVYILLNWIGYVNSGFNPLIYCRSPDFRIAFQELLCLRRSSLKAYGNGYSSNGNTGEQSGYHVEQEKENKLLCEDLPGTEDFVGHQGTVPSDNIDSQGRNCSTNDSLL
RXFP1 ag: qHTS Assay for Agonists of the Relaxin Receptor RXFP1; AID 2676, 2010; Potency, µM (titrated, usually from 57.5 µM), actives largely listed as activators; 370,000 tested, 0.3% active; HEK293T-RXFP1 cAMP TR-FRET, 30 min; response scale: percent of porcine relaxin response, buffer zero; Relaxin receptor 1 (Homo sapiens), Q9HBX9; also: nearly all actives have a fitted effect of over 60% in size
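cAMP rise read by TR-FRET after 30 min, 37C compound exposure (up to 58 uM) in RXFP1-transfected HEK293 cells with Ro 20174 present. EC50 from Hill-equation fits, with 29 nM porcine relaxin as 100% and buffer as basal.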
BCR signal inh: qHTS Assay to Find Inhibitors of Chronic Active B-Cell Receptor Signaling; ABC-DLBCL IkBa-CBG/CBR reporter, luminescence ratio, 4 h; Potency, µM (doses to about 46.1 µM), usual class: inhibitors; 340,000 tested, 0.05% active; active = well fitted inhibition curve with a large enough effect in the signal ratio, with a control signal flat, not every such curve was filed as active; inconclusive = small, poorly fitted or top-dose-only effect, or effect the other way, or a change in a side signal; the % refers to the signal ratio
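Compounds up to 46 uM were incubated four hours with TMD8 cells whose green CBG68 luciferase is fused to IkappaBalpha; red CBR luminescence normalised the signal, and concentration-effect curves were fitted to fusion, red and ratio data.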
RXFP1 antagonist: qHTS Assay for Antagonists of the Relaxin Receptor RXFP1; Relaxin receptor 1 (Homo sapiens), Q9HBX9; HEK293-RXFP1, relaxin-stimulated cAMP HTRF, 30 min; stronger effect = lower value; activity change, negative = inhibition, % at 57.5 µM; 350,000 tested, 0.59% active;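 active = activity change of -60% or lower, but not beyond a set lower limit; inconclusive = change between -60% and -40%, or beyond the set limit; inactive = change above -40%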
Hits are given with their value; 0 = inactive; ? = inconclusive; - = not tested or not shown; [ ] = remark or other dose. Shown are actives, neighbours in structure and some others; about 0.59% of the full set was active somewhere. Unless noted, calls follow the shape of the dose curve; as a rule, active = well fitted activation curve with a large enough effect; inconclusive = small, poorly fitted or top-dose-only effect; inactive = flat fitted curve, though single readings scatter.

SMILES	B2AR arrestin	RXFP1 ag	BCR signal inh	RXFP1 antagonist
O=C(c1ccc2c(=O)n3c(nc2c1)CCCCC3)N1CCCCC1	0	0	0	-107.9
CC(=O)OCCCNc1cc(Sc2nc3ccccc3s2)c2nonc2c1[N+](=O)[O-]	0	0	0	0
CC/C(=N/O)C(=O)c1ccc(Br)cc1	0	0	0	-87.7
COc1ccc([C@]23Cc4ccccc4C(O2)C2=C(O3)C(=O)c3ccccc3C2=O)cc1	0[9.22 µM]	0[11.5 µM]	0[9.22 µM]	-
CC(=O)c1ccc(/C=C/c2nc3ccccc3n2C)o1	0	25µM	?	0
CCN(CC)c1ccc(N=Cc2ccc([N+](=O)[O-])o2)cc1	0	0	0	-67
CCCC(=O)NC(c1ccccc1Cl)c1ccc2cccnc2c1O (stereo not given)	0	0	?	-81.7
CCOc1ccc(NC(=O)c2cnn3c2NC(c2cccc(OC)c2)=CC3c2ccccc2)cc1 (stereo not given)	-	0	-	0
COc1ccc(-c2csc(Nc3ccccn3)n2)cc1OC	0	0	?	-83.6
O=[N+]([O-])c1ccc(N/N=C/c2cccc(O)c2O)c(S(=O)(=O)N2CCOCC2)c1	0	0	0	0
CCCCCCCCCCCCOCCO	-	-	-	0
COc1ccc(/C=C/C(=O)c2ccc(O)cc2)cc1	0	0	?	-
O=C(O)c1ccccc1NCCc1ccccc1	-	-	-	0
Cc1ccc2oc(-c3cc(NC(=O)Cc4ccccc4)ccc3Cl)nc2c1	-	0	-	0
COc1ccccc1N1CCN(C(=O)c2ccc(C(C)(C)C)cc2)CC1	0	0	0	0
Cc1cc(C)c2c(n1)nn1c(C)c(CCC(=O)NCc3ccc(Cl)cc3)c(C)nc21	-	?	-	0
CC(C)C(=O)Nc1cccc(C(F)(F)F)c1	-	-	-	0
O=C1C(=O)c2c(C(=O)c3ccccc3)coc2-c2ccccc21	0	0	?	-78
O=[N+]([O-])/C=C/c1cn(Cc2ccccc2)c2ccccc12	0	0	?	?
O=C(CSc1nnc(CNC(=O)c2ccco2)o1)Nc1ccc(OC(F)(F)F)cc1	0	0	0	-109.7
CCCC(=O)N1c2nc(-c3ccco3)nn2C2(CCCCC2)[C@@H]2CCCC[C@@H]21	-	0	-	-66
Cc1cc(NC(=O)C(C)SCC(=O)Nc2cc(C(F)(F)F)ccc2N2CCOCC2)no1 (stereo not given)	0	0	0	-72
S=C(Nc1cccnc1)Nc1cccc2cnccc12	0	0	0	0
CCOCCCN(Cc1ccco1)C(=O)c1cc2c(s1)-c1c(C)cccc1OC2	-	0	-	?
CC(=O)c1ccc(NC(=O)C2CCN(S(=O)(=O)c3ccc4c(c3)CCCN4C(=O)C3CCC3)CC2)cc1	-	0	-	0
SMILES	B2AR arrestin	RXFP1 ag	BCR signal inh	RXFP1 antagonist
COc1cccc(NC(=O)CCc2nnc3ccc(N4CCN(c5cccc(OC)c5)CC4)nn23)c1	0	0	0	0
CCCOCc1cc(CN2CCN(c3cccc(Cl)c3)CC2)c(O)c2ncccc12	-	0	-	0
O=C(Cn1cc(/C=C\[N+](=O)[O-])c2ccccc21)Nc1ccccc1	0	0	?	-105
CC(NCC(O)COCCC12CC3CC(CC(C3)C1)C2)c1ccccc1 (stereo not given)	0	0	?	-62.2
Cc1nn(CCc2nn[nH]n2)c2nc(-c3ccc(Br)cc3)cc(C(F)(F)F)c12	0	14.1µM	0	0
O=C(Cn1nc(C(F)(F)F)c2c1CCCC2)Nc1ccc(Br)cc1	-	0	0	0
COc1ccccc1C1CCN(C(=O)c2ccc(C(C)(C)C)cc2)CC1	0	0	?	-90
CCc1cccc(CC)c1NC(=O)c1cc(S(=O)(=O)N2CCc3ccccc32)cn1C	-	0	-	0
Cc1ccc(NC(=S)NNC(C)(C)C)cc1	8.9µM	0	?	0
CCOC(=O)C(=Cc1ccc(Br)cc1)C(=O)OCC	0	0	?	-96
N#Cc1ccccc1Cn1cc(/C=C/[N+](=O)[O-])c2ccccc21	0	0	?	-65
CCN(CC)C(=S)SSC(=S)N(CC)CC	0.65µM	0	?	0
COc1ccc(CC(=O)N2CCN(c3ccccn3)CC2)cc1OC	0	0	0	0
